Inconclusive results are not listed. Activity calls are given as the source filed them. Unless noted, the call rests on the fitted dose curve.
Assays:
[1] = Nuclear factor erythroid 2-related factor 2/antioxidant responsive element (Nrf2/ARE) small molecule agonists: qHTS cell viability counter screen in human keratinocytes (AID 1919968; active means well fitted curve in the direction sought with a large enough effect in the repeat runs; an effect the other way counts as inactive or inconclusive; further: nearly all actives have a fitted effect of over 55% in size; further: potency means the concentration at half of the fitted maximal effect)
Summary of the method: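 CellTiter-Fluor fluorescence, read 1 h after reagent, gave viability in the same wells as the ARE-luciferase assay. KeratinoSens cells (1,500/well) had 23 h compound exposure at 37 C/5% CO2 following 5 h plating.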

[2] = target: Gonadotropin-releasing hormone receptor (Homo sapiens) (UniProt P30968); assay: Human gonadotropin-releasing hormone receptor (GnRHR) small molecule agonists, calcium flux assay in GnRHR-HEK293 cells (AID 1920063); further: nearly all actives have a fitted effect of over 35% in size
Summary of the method: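 Agonist mode: compounds at 15 concentrations, in triplicate, went onto calcium dye-loaded GnRHR-HEK293 cells. Intracellular calcium was then followed as 480/540 nm fluorescence at 1 s intervals over 3 min.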

[3] = target: KiSS-1 receptor (Homo sapiens) (UniProt Q969F8); assay: Human kisspeptin (KISS1R) small molecule agonists, calcium flux assay in KISS1R-HEK293 cells (AID 1920064; active means well fitted curve in the direction sought with a large enough effect in the repeat runs; an effect the other way counts as inactive or inconclusive)
Summary of the method: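 Agonist mode: intracellular calcium rise tracked at 1 s intervals over 3 min (480/540 nm) immediately after compound addition to dye-loaded KISS1R-HEK293 stable cells. Each compound tested at 15 concentrations in triplicate.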

[4] = G protein-coupled receptor (GPCR) small molecule agonists, calcium flux assay: HEK293 wild type cell line counter screen (AID 1920065)
Summary of the method: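 Calcium flux counter screen: compound added in agonist mode at 15 concentrations in triplicate to dye-loaded parental HEK293 cells. Fluorescence (480/540) read kinetically for 3 min; ATP served as positive control.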

[5] = p53 small molecule agonists, cell-based qHTS assay with human liver microsomes: qHTS cell viability counter screen (AID 1963579); further: nearly all actives have a fitted effect of over 45% in size
Summary of the method: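 Metabolically activated exposure: compounds, human liver microsomes and NADPH (0.5 mg/mL final apiece) were added to p53RE-bla cells seeded 5 h earlier, left 16 h at 37 C, and then assessed for viability by CellTiter-Glo luminescence.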

[6] = p53 small molecule agonists, cell-based qHTS assay with rat liver microsomes: qHTS cell viability counter screen (AID 1963580); further: nearly all actives have a fitted effect of over 45% in size
Summary of the method: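 Luminescent ATP readout (CellTiter-Glo, 30 min at room temperature) reports viability of p53RE-bla HCT-116 cells after 16 h at 37 C with test compounds under metabolic activation by rat liver microsomes and NADPH at 0.5 mg/mL final each.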

[7] = p53 small molecule agonists, cell-based qHTS assay: qHTS cell viability counter screen (AID 1963581); further: nearly all actives have a fitted effect of over 45% in size
Summary of the method: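 Counter screen read by CellTiter-Glo luminescence (ATP content, 30 min at room temperature), run in the same wells as the beta-lactamase reporter read. HCT-116 p53RE-bla cells saw compounds for 16 h at 37 C.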

[8] = target: 5-hydroxytryptamine receptor 2A (Homo sapiens) (UniProt P28223); assay: 5-hydroxytryptamine receptor 2A (HTR2A) small molecule agonists, cell-based qHTS assay (AID 1963587); further: nearly all actives have a fitted effect of over 30% in size; further: potency means the concentration at half of the fitted maximal effect
Summary of the method: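 HTR2A-CHO cells, plated 18 h at 37 C/5% CO2, dye-loaded 1 h at 37 C; compounds in DMSO added by pin tool (agonist mode). Intracellular calcium flux read as kinetic fluorescence on FDSS over 2 min at 1 s intervals.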

[9] = target: Muscarinic acetylcholine receptor M1 (Homo sapiens) (UniProt P11229); assay: Cholinergic receptor muscarinic 1 (CHRM1) small molecule antagonists, cell-based qHTS assay (AID 1963588); further: nearly all actives have a fitted effect of over 40% in size; further: potency means the concentration at half of the fitted maximal effect
Summary of the method: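 Compounds were tested at 15 concentrations in three independent runs. Dye-loaded CHRM1-CHO cells were exposed 5 min at room temperature before stimulation by acetylcholine added at 50nM. Intracellular calcium was read kinetically on FDSS for 3 min.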

[10] = target: Muscarinic acetylcholine receptor M1 (Homo sapiens) (UniProt P11229); assay: Cholinergic receptor muscarinic 1 (CHRM1) small molecule agonists, cell-based qHTS assay (AID 1963589); further: nearly all actives have a fitted effect of over 35% in size
Summary of the method: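 Agonist-mode calcium-flux screen: compounds at 15 concentrations, three independent runs, were pin-transferred onto dye-loaded human CHRM1-CHO cells. Fluorescence was then recorded kinetically every second over minutes.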

[11] = cAMP Responsive Elements (CRE) small molecule agonists, cell-based qHTS assay (AID 1963590)
Summary of the method: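 Agonist mode: compound added to CRE-bla HEK 293T cells (2,000/well, 18 h after plating) for 3 h at 37 C/5% CO2. Reporter activity detected via FRET beta-lactamase substrate, 2 h room-temperature loading.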

[12] = cAMP Responsive Elements (CRE) small molecule antagonists, cell-based qHTS assay (AID 1963591; active means well fitted inhibition curve with a large enough effect in the signal ratio in the repeat runs, not every such curve was filed as active; the % refers to the signal ratio)
Summary of the method: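 Antagonist mode: compounds are added alongside the adenylyl cyclase activator NKH477 (0.25 uM final) to CRE-bla HEK293T cells for 3 h. LiveBLAzer FRET substrate, 2 h at room temperature, reports bla expression.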

[13] = target: Beta-2 adrenergic receptor (Homo sapiens) (UniProt P07550); assay: Adrenergic beta2 receptor (ADRB2) small molecule antagonists, cell-based qHTS assay (AID 1963592); further: series mostly up to about 92 µM; nearly all actives have a fitted effect of over 50% in size
Summary of the method: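 Assay format: CHO-ADRB2 cells, 18-20hr seeding at 37C/5% CO2, then compound plus 1nM isoproterenol agonist mix for 0.5hr RT. Homogeneous time-resolved fluorescence cAMP detection after 1hr, expressed as 665/615 nm ratio.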

[14] = target: D(2) dopamine receptor (Homo sapiens) (UniProt P14416); assay: Dopamine D2 receptor (DRD2) small molecule agonists, cell-based qHTS assay (AID 1963594); further: nearly all actives have a fitted effect of over 35% in size
Summary of the method: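 HEK293 cells stably expressing DRD2 were cultured 24 h at 37 C, then given Ro20-1724 (0.1 mM final) and compounds for 10 min at room temperature. NKH477 (200nM) was then added for 30 min. cAMP was read by HTRF.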

[15] = target: D(2) dopamine receptor (Homo sapiens) (UniProt P14416); assay: Dopamine D2 receptor (DRD2) small molecule antagonists, cell-based qHTS assay (AID 1963595; active means well fitted inhibition curve with a large enough effect in the signal ratio in the repeat runs, with a control signal flat; the % refers to the signal ratio)
Summary of the method: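 Cells were plated and grown for 24 h at 37 °C. Ro20-1724 (0.1 mM final) went in first, then compound for 10 min. NKH477 (200 nM) with quinpirole (12 nM) followed for 30 min at RT, then HTRF detection reagents for 1 h.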

[16] = p53 small molecule agonists, cell-based qHTS assay (AID 1963582; active means well fitted activation curve with a large enough effect in the signal ratio in the repeat runs, not every such curve was filed as active; the % refers to the signal ratio)
Summary of the method: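 Read-out is beta-lactamase FRET fluorescence after 2 h at room temperature with LiveBLAzer B/G substrate. p53 response element-bla cells were treated 16 h at 37 C with compounds in DMSO, added 5 h after seeding.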

[17] = target: Beta-2 adrenergic receptor (Homo sapiens) (UniProt P07550); assay: Adrenergic beta2 receptor (ADRB2) small molecule agonists, cell-based qHTS assay (AID 1963593);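 further: CHO cells stably overexpressing human ADRB2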
Summary of the method: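 CHO cells stably over-expressing ADRB2 were plated overnight at 37C, then dosed with compounds plus a stimulation mix containing 100uM IBMX and 25uM Ro-20-1724 for 0.5hr at room temperature. cAMP was measured by HTRF competition, 1hr.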

[18] = target: 5-hydroxytryptamine receptor 2A (Homo sapiens) (UniProt P28223); assay: 5-hydroxytryptamine receptor 2A (HTR2A) small molecule antagonists, cell-based qHTS assay (AID 1963586); further: nearly all actives have a fitted effect of over 45% in size; further: potency means the concentration at half of the fitted maximal effect
Summary of the method: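 CHO cells stably expressing human HTR2A were plated for 18 h at 37 C, then loaded with calcium dye for 1 h. Compounds were preincubated 5 min at room temperature before DOI (4 nM solution) was added. Kinetic fluorescence was read for 3 min.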

[19] = p53 small molecule agonists, cell-based qHTS assay with human liver microsomes (AID 1963577);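 further: p53 response element beta-lactamase reporter cells with liver microsomes plus NADPH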
Summary of the method: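 In this qHTS, p53 response-element beta-lactamase cells receive test compound together with a microsome/NADPH activating system (0.5 mg/mL final each) and are incubated 16 h at 37 C before LiveBLAzer fluorescence detection.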

[20] = p53 small molecule agonists, cell-based qHTS assay with rat liver microsomes (AID 1963578)
Summary of the method: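 Agonist mode in p53RE-bla reporter cells, with compounds co-incubated 16 h at 37 C alongside 0.5 mg/mL rat liver microsomes and 0.5 mg/mL NADPH (final), followed by a 2 h LiveBLAzer detection step.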
On the % scale 0 is the no-effect control and ±100 the full control effect.

Sequence of D(2) dopamine receptor (Homo sapiens) (P14416 whole entry, looked up): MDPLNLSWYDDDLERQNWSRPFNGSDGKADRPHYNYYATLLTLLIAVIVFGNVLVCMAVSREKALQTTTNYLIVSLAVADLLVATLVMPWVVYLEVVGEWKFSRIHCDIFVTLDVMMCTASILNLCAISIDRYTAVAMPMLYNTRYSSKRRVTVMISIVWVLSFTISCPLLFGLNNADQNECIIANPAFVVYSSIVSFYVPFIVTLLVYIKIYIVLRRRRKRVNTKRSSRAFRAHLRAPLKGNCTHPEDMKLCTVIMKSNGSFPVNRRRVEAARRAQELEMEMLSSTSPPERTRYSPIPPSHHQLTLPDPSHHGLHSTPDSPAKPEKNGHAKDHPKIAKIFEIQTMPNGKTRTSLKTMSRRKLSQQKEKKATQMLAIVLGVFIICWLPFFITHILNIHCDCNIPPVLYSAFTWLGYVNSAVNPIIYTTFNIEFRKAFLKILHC
Sequence of 5-hydroxytryptamine receptor 2A (Homo sapiens) (P28223 whole entry, looked up): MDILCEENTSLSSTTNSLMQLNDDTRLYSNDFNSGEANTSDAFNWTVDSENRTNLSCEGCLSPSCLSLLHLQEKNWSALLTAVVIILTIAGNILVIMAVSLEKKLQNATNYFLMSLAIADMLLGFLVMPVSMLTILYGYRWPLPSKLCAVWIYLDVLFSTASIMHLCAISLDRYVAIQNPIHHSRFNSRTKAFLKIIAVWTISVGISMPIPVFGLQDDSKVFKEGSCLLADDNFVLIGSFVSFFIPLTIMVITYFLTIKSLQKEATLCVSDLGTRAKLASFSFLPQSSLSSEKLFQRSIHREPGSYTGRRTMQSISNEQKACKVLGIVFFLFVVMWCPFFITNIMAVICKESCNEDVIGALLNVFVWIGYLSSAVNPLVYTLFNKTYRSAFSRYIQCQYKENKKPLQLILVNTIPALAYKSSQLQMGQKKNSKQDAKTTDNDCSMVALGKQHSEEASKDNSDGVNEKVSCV
Sequence of Muscarinic acetylcholine receptor M1 (Homo sapiens) (P11229 whole entry, looked up): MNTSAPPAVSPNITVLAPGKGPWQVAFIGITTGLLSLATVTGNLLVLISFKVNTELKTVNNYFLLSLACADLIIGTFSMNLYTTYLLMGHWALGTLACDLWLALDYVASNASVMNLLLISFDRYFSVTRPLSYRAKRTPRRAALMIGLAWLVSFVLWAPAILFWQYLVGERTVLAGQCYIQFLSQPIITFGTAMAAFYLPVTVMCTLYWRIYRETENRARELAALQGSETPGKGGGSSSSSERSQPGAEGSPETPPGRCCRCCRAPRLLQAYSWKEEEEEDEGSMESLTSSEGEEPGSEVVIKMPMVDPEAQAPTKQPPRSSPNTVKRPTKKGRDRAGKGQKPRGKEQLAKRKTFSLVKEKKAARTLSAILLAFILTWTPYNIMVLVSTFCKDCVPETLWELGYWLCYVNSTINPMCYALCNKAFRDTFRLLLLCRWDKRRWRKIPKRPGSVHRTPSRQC
Sequence of Beta-2 adrenergic receptor (Homo sapiens) (P07550 whole entry, looked up): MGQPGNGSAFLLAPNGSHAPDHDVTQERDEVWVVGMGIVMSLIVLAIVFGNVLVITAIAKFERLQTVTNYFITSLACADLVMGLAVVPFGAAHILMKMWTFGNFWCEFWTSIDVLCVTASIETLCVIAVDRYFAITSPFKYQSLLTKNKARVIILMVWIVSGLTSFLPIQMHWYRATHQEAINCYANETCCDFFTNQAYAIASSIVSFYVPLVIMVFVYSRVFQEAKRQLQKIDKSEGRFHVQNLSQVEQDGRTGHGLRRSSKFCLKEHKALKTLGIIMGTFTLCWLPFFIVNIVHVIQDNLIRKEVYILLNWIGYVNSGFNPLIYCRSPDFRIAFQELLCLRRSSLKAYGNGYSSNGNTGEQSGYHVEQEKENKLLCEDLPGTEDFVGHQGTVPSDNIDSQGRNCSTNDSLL
Sequence of KiSS-1 receptor (Homo sapiens) (Q969F8 whole entry, looked up): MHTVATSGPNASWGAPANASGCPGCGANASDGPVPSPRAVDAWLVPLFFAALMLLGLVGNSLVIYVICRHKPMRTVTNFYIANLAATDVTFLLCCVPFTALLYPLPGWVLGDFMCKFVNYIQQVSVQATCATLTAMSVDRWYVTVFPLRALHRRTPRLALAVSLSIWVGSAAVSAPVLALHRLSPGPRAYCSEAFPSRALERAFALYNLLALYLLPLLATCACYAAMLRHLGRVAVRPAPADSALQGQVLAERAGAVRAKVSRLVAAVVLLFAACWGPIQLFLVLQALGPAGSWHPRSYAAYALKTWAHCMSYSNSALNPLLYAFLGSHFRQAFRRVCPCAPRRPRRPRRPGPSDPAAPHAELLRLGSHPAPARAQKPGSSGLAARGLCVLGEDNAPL
Sequence of Gonadotropin-releasing hormone receptor (Homo sapiens) (P30968 whole entry, looked up): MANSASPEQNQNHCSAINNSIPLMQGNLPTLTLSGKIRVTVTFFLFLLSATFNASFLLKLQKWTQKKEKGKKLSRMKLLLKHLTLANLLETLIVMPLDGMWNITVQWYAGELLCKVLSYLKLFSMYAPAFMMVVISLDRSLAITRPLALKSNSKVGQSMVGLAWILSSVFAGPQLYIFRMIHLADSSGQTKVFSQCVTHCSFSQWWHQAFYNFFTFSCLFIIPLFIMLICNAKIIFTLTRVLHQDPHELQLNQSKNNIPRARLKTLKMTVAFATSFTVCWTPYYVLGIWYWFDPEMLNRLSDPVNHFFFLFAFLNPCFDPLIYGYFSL

Oc1cccc(Nc2ccccc2)c1
inactive: Potency [1] | Potency [2] | Potency [3] | Potency [4] | Potency [5] | Potency [6] | Potency [7] | Potency [8] | Potency [9] | Potency [10] | Potency [11] | Potency [12] | Potency [13] | Potency [14] | Potency [15]

CCN(CC)CC(=O)Nc1c(C)cccc1C
inactive: Potency [1] | Potency [2] | Potency [3] | Potency [4] | Potency [7] | Potency [16] | Potency [11] | Potency [12] | Potency [13] | Potency [17] | Potency [14]

CN(C)CCC(c1ccc(Cl)cc1)c1ccccn1 (configuration not stated)
inactive: Potency [1] | Potency [2] | Potency [3] | Potency [4] | Potency [7] | Potency [11] | Potency [12] | Potency [13] | Potency [17] | Potency [14] | Potency [15]

CCC(CC)Nc1ccc(C)c(C)c1
inactive: Potency [1] | Potency [2] | Potency [3] | Potency [4] | Potency [6] | Potency [7] | Potency [18] | Potency [8] | Potency [9] | Potency [10] | Potency [11] | Potency [13] | Potency [14]

CCCCCOC(=O)c1ccc(O)cc1
active: Potency [18] 9.54 µM | Potency [8] 35.1 µM
inactive: Potency [1] | Potency [2] | Potency [3] | Potency [4] | Potency [6] | Potency [7] | Potency [10] | Potency [13] | Potency [17] | Potency [14] | Potency [15]

CC(=O)OC(C)OC(C)=O
inactive: Potency [1] | Potency [2] | Potency [3] | Potency [19] | Potency [20] | Potency [5] | Potency [6] | Potency [7] | Potency [16] | Potency [18] | Potency [8] | Potency [9] | Potency [10] | Potency [11] | Potency [12] | Potency [13] | Potency [14] | Potency [15]

CN(C)CCCCCCN(C)C
inactive: Potency [1] | Potency [2] | Potency [3] | Potency [4] | Potency [18] | Potency [8] | Potency [9] | Potency [10] | Potency [11] | Potency [12] | Potency [13] | Potency [17] | Potency [14]

O=CO
inactive: activity change, negative = cytotoxicity [1] 0.89% [at 8.39 µM] | activity change [2] 0% [at 5.22 µM, stronger effect = higher value] | activation [3] 4.55% [at 6.97 µM] | activation [4] -0.0753% [at 5.23 µM] | activity change, negative = cytotoxicity [5] -2.15% [at 5.99 µM] | activity, negative = inhibition [18] 0.711% [at 5.62 µM] | activation [8] 0.778% [at 7.02 µM] | activity, negative = inhibition [9] 7.62% [at 5.58 µM] | activation [10] -0.0923% [at 6.97 µM] | activation [11] 0.47% [at 8.39 µM] | activity change, negative = inhibition [12] -5.34% [at 8.39 µM] | activity change, negative = inhibition [13] 1.71% [at 8.39 µM] | activation [14] 0.218% [at 8.39 µM] | activity change, negative = inhibition [15] -7.6% [at 8.38 µM]

COc1ccc2cc1Oc1ccc(cc1)C[C@H]1c3c(cc4c(c3Oc3cc5c(cc3OC)CCN(C)[C@@H]5C2)OCO4)CCN1C
inactive: Potency [2] | Potency [3] | Potency [4] | Potency [5] | Potency [6] | Potency [18] | Potency [13]
active: Potency [1] 23.7 µM | Potency [9] 20.5 µM

CN(C)CC[C@@H](c1ccc(Cl)cc1)c1ccccn1
inactive: Potency [1] | Potency [2] | Potency [3] | Potency [4] | Potency [16] | Potency [11] | Potency [12] | Potency [13] | Potency [14] | Potency [15]

Source: PubChem BioAssay (Tox21)
